For 1 compound, AC50 results are on record in PubChem BioAssay AID2284073 (EPA ToxCast).

The source made the active and inactive calls. How the source made its calls: active means hit-call score of the fitted dose curve at least 0.9, where 1 is the maximum; inactive means score below 0.9.

Sequence of human (CYP19A1), CYP19A1 (gene 1588) (P11511 whole entry, looked up): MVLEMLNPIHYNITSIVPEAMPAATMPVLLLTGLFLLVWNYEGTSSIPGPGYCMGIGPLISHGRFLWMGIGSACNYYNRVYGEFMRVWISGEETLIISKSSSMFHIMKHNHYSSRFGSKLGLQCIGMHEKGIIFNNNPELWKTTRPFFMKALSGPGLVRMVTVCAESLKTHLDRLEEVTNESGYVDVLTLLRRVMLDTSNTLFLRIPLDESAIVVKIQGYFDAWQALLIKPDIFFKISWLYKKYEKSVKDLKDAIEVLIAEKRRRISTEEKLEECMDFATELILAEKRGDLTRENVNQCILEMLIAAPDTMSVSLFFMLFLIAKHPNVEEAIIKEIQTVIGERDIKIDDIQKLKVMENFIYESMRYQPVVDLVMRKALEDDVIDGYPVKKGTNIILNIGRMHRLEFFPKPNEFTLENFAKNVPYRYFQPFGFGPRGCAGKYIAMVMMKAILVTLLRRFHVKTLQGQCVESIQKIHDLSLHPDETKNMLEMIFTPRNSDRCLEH

In the test the target is human (CYP19A1), CYP19A1 (gene 1588) (UniProt P11511). Description: ERF_TW_ENZ_hCYP19A1: Eurofins (ERF) Enzymatic CYP450 LeadHunter Assay for human (CYP19A1). Here is the method:
ERF_TW_ENZ_hCYP19A1 is a biochemical, single-readout assay that uses extracted gene-proteins in a cell-free assay. Measurements were taken 0.75 hour after chemical dosing in a 96-well plate. See CYP19A1 Human CYP450 Enzymatic Assay, Panlabs.ERF_TW_ENZ_hCYP19A1 is an assay component calculated from the ERF_TW_ENZ_hCYP19A1 assay. It is designed to measure enzyme activity using a type of enzyme reporter as detected by fluorescence intensity with spectrophotometry technology.Data from the assay component ERF_TW_ENZ_hCYP19A1 was analyzed at the assay endpoint, ERF_TW_ENZ_hCYP19A1, in the positive analysis fitting direction relative to DMSO as the negative control and baseline of activity. Using a type of enzyme reporter, loss-of-signal activity can be used to understand changes in enzymatic activity as they relate to gene CYP19A1. To generalize the intended target to other relatable targets, this assay endpoint is annotated to the cyp intended target family, where the subfamily is steroidogenesis-related.
Human recombinant CYP450 19 plus P450 reductase, expressed in baculovirus infected insect BTI-TN-5B1-4 cells is used. Test compound and/or vehicle is preincubated with 4 nM enzyme in phosphate buffer pH 7.4 for 15 minutes at 37C. […] Determination of the amount of dibenzylfluorescein remaining is read spectrofluorimetrically. […]
With `COc1cc(CCC(=O)CC(=O)CCc2ccc(O)c(OC)c2)ccc1O`, the AC50 (commonly the midpoint of the concentration-response curve, whichever way the signal moves) is 5.05 µM (active).
